Compound activity: PubChem BioAssay, Sanford-Burnham Center for Chemical Genomics
KKLEB cytotox = CF airway cell cytotoxicity counter-screen; 360,000 compounds, 0.36% hits; AID 602141; KKLEB CF airway cells viability, ATPlite luminescence, overnight; stronger effect = lower value; cells stimulated with P. aeruginosa culture filtrate; activity change (cytotoxicity), % at 5 µM;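 active = corrected activity change at or below -50% at 5 µM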
Peg3 prom inh = reduces Peg3 promoter-driven luciferase expression in HeLa; AID 588405; inhibition, % at 20 µM; HeLa PEG-Prom luciferase reporter, luminescence, overnight; 360,000 compounds, 1.7% hits;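 active = inhibition of at least 50% at 20 µM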
HIF-2a block = blocks HIF-2a reporter activity; inhibition, % at 18.8 µM; 360,000 compounds, 0.72% hits; 786-0 RCC cells HIF-2a reporter, luciferase luminescence, overnight; AID 624352;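 active = inhibition of the luminescence signal of 40% or more relative to plate controls, in a single-dose primary screen at 18.75 µM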
TWEAK-Fn14 inh = TWEAK-Fn14 signaling inhibition | inhibition, % at 10 µM | 360,000 compounds, 2% hits | TWEAK-stimulated Fn14 reporter cells, luciferase luminescence, 8 h | AID 1159606; in the data active = inhibition above about 50%
CF NFkB block = inhibitors of cystic fibrosis induced NF-kB; KKLEB NF-kB-GFP reporter, PAF-induced, GFP fluorescence overnight; inhibition, % at 5 µM; 360,000 compounds, 0.86% hits; AID 588850;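 active = at least 50% inhibition at 5 µM, scaled per plate between neutral and stimulator controls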;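 also: PAF is a Pseudomonas aeruginosa culture filtrate used as stimulus; plate controls were PAF-stimulated DMSO wells for no effect and unstimulated DMSO wells for full effect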
TROY NFkB inh = inhibitors of TROY-dependent NF-kB signaling. Q293 LMP1-TROYcd NF-kB luciferase reporter, 4 h. 360,000 compounds, 0.98% hits. inhibition, % at 10 µM;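 active = compounds whose plate-normalised and pattern-corrected inhibition of the luciferase reporter signal at the single screening dose is 50% or more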
Active calls of the source: *; x = no result shown. Rows were chosen to be rich in hits. Some 4% of all compounds tested hit in one or more screens of this group.

SMILES | KKLEB cytotox | Peg3 prom inh | HIF-2a block | TWEAK-Fn14 inh | CF NFkB block | TROY NFkB inh
COc1ccc(N2CCN(C(=O)c3ccc(COc4ccc([N+](=O)[O-])cc4)o3)CC2)cc1 | -11 | 6 | 11 | 51* | 14 | 27
O=C(O)c1cccc(NC(=O)C2CCCO2)c1 (centres undefined) | -2 | 8 | 27 | 17 | -8 | -1
Cc1ccc(NC(=O)CSc2nccn(-c3ccc4c(c3)OCCO4)c2=O)cc1 | -24 | -14 | -25 | 25 | 9 | 35
COc1ccc(OCC(O)CN2CCNCC2)cc1 (centres undefined) | -2 | 5 | 9 | -12 | 11 | -4
CC(C)(C)OC(=O)[C@H](Cc1ccccc1)NC(=O)c1nc[nH]c1C(=O)NCCCCCN | -10 | 10 | -15 | -7 | -9 | -12
Nc1ccn([C@@H]2O[C@H](C(=O)N[C@H]3c4ccccc4C[C@H]3O)[C@@H](O)[C@H]2O)c(=O)n1 | 8 | -2 | 12 | -11 | -3 | 8
COCC(C)N1C(=O)Cc2c1nc(N)c1c(N)nc(N3CCN(c4ccccc4F)CC3)c(C#N)c21 (centres undefined) | -15 | 55* | 21 | 11 | 6 | -6
Cc1ccc2c(C)nc(Nc3nc(CSc4nnnn4-c4ccccc4)cc(=O)[nH]3)nc2c1 | 6 | 53* | 18 | 34 | 10 | 0
O=C(O)C1=C(C(=O)O)C2C=CC1C2 | -9 | -24 | 4 | 6 | -13 | -7
COC(=O)c1ccccc1-c1ccc(C(c2c(C)[nH][nH]c2=O)c2c(C)[nH][nH]c2=O)o1 | -8 | 19 | 12 | 17 | 0 | -2
O=[N+]([O-])c1ccc(-[n+]2ccc3ccccc3c2)c([N+](=O)[O-])c1 | -81* | 96* | 34 | 57* | 82* | -19
O=C(NNc1nc2ccccc2s1)Nc1ccc(F)cc1 | -5 | -212 | -193 | 65* | -38 | 45
CCCCCc1cc(=O)oc2c(C(CCN3CCCCC3)c3cc(OC)c(OC)c(OC)c3)c(OC)cc(OC)c12 (centres undefined) | -9 | 90* | 10 | -46 | 3 | 12
O=C(/C=C/[C@H]1O[C@@H](n2ccc(=O)[nH]c2=O)[C@H](O)[C@@H]1O)NCCN1CCOCC1 | -20 | 0 | 7 | 5 | 22 | 1
CN(c1ccccc1)S(=O)(=O)c1cccc(NC(=O)c2ccc(Cl)c([N+](=O)[O-])c2)c1 | 7 | 93* | 0 | 20 | 2 | 44
Cc1ncn(-c2ccccc2)c1-c1ccccc1 | -7 | 1 | 1 | 14 | 20 | 1
Cc1cc(Sc2nc(N)ncc2[N+](=O)[O-])ncn1 | -2 | 79* | 3 | 32 | 38 | 5
COc1cnn(-c2ccccc2)c(=O)c1N(C)C | -2 | -5 | -15 | 32 | 1 | 54*
CC(NC(=O)COC(=O)c1cccs1)c1ccccc1 (centres undefined) | -2 | -20 | 11 | 30 | -20 | 12
Cc1cn(C2CCCCO2)c(=O)[nH]c1=O (centres undefined) | 15 | -3 | 6 | 11 | -20 | 6
O=c1[nH]c(=S)[nH]c2c1C(c1ccc(Br)cc1)c1c([nH]c(=S)[nH]c1=O)O2 | -8 | 5 | 14 | 77* | 13 | 4
c1ccc(C[n+]2cccc(-c3ccccc3)c2)cc1 | 8 | 2 | 14 | 91* | -8 | 90*
CCn1cc(C(=O)NC(=S)Nc2sc3c(c2C(=O)OC)CCCCCC3)cn1 | -21 | 39 | 11 | -19 | 19 | 71*
CCOC(=O)[C@H]1[C@H]2COc3ccc(Cl)cc3[C@@H]2N2C(=O)c3cc(F)ccc3NC(=O)[C@@]12C | -5 | -4 | 1 | -12 | 17 | 9
O=C(c1ccc(Cl)c([N+](=O)[O-])c1)N(Cc1ccco1)C1CCS(=O)(=O)C1 (centres undefined) | 7 | 2 | -1 | 13 | 12 | -8
COc1ccc(NS(=O)(=O)c2cccc(NC(=O)c3ccc(S(=O)(=O)N4CCCCCC4)cc3)c2)cc1 | 6 | 40 | 14 | 70* | -5 | 45
COC(=O)c1cccc(-c2ccc(C(c3c(C)[nH][nH]c3=O)c3c(C)[nH][nH]c3=O)o2)c1 | -1 | 22 | -26 | 8 | -34 | 82*
Cc1cc(C)n(C(N)=NC(=O)c2ccccc2)n1 | 3 | -257 | -216 | -11 | -11 | -54
Cc1cc2ncc(-c3ncc(C(F)(F)F)cc3Cl)cn2n1 | 6 | -3 | -30 | 84* | 3 | 44
C[C@@H]1CN([C@@H](C)CO)S(=O)(=O)c2ccc(C#Cc3cccc(F)c3)cc2O[C@@H]1CN(C)CC1CC1 | -14 | -1 | 7 | 3 | 17 | 8
